PrP UTR inh: suppresses PrP 5' UTR mRNA reporter expression; cell-based PrP 5' UTR mRNA reporter, plate reader; inhibition, % (no concentration beside the values); 0.35% of 340,000 active; in the data active = inhibition above about 52%; also: 0 = median of the neutral control wells
SSB-PriA inh: blocks PriA binding to SSB C-terminal tail; AlphaScreen SSBct-PriA binding, biotinylated peptide; inhibition, % at 33 µM; 0.6% of 430,000 active; in the data active = inhibition mostly above about 37%, no sharp cut-off; inactive = mostly below about 20%;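 also: plate controls were negative control peptide for no effect and reference peptide for full effect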
BJeLR lethal: BJeLR cell viability loss; BJeLR (HRASV12) viability, CellTiter-Glo ATP luminescence, 48 h; inhibition, % (concentration not given with the values); 0.17% of 300,000 active; AID 1554; in the data active = inhibition above about 50%
PrPC TRFRET: inhibitors of human cell surface prion protein PrPC; TR-FRET read-out; 0.43% of 370,000 active; AID 720596; P04156; inhibition, % at 13.8 µM; in the data active = inhibition above about 24%; also: 0% = median of the test wells and 100% = reference compound wells
PfHsp40 rescue: rescue of PfHsp40-mediated yeast toxicity. S. cerevisiae expressing PfHsp40, growth rescue, ATP luminescence. growth rescue, % at 12.5 µM. 0.68% of 340,000 active. AID 504582; in the data active = growth rescue above about 28%, passing the limit was not always enough;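 also: yeast W303a lacking pdr1 and pdr3 grown in galactose medium; growth measured after three days at 30 °C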
RecA splice inh: Mtb RecA intein splicing inhibition; P9WHJ3; cell-free RecA intein splicing, fluorescence; inhibition, % (no concentration beside the values); 0.75% of 290,000 active; AID 2221; in the data active = inhibition above about 30%;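 also: 0% = vehicle wells and 100% = reference inhibitor control wells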
PrPC TRFRET cf: cell surface PrPC inhibition, TR-FRET confirmation | shares compounds with PrPC TRFRET | cell surface PrPC level | inhibition, % at 13.8 µM | 65% of 1,500 active | AID 743200; in the data active = inhibition above about 25%
LD9 cytotox: counter-screen for PrPc inhibitors: cytotoxicity in LD9 cells. inhibition, % at 13.8 µM. luminescence viability. 29% of 1,500 active. AID 743201. shares compounds with PrPC TRFRET; in the data active = inhibition above about 9.5%
Active calls of the source: *; i = inactive; x = not tested or not shown. This is a sample that favours compounds with a hit; in the whole collection about 1.9% have one here.

SMILES | PrP UTR inh | SSB-PriA inh | BJeLR lethal | PrPC TRFRET | PfHsp40 rescue | RecA splice inh | PrPC TRFRET cf | LD9 cytotox
N#CC(C#N)=C(Nc1ccc(F)cc1)SCc1cccc(F)c1 | -4 | -8 | 31 | 28* | -3 | 15 | 33* | 35*
CCOC(=O)Nc1nc(-c2ccccc2)c(C(=O)c2ccc(Cl)cc2)s1 | -1 | 1 | 33 | 25* | 9 | 18 | 16 | 9.6*
O=C(NN=C1CCCC1)c1[nH]c2ccc(Br)cc2c1-c1ccccc1 | x | 3 | 4 | 6 | x | 20 | x | x
CCCn1nc([N+](=O)[O-])c(C(C#N)c2nc3ccccc3o2)c(Cl)c1=O (stereo unspecified) | -9 | 22 | -1 | -34 | 0 | 5 | x | x
Cc1nn(Cc2ccc(Cl)c(Cl)c2)c(C)c1NC(=O)c1cc(CC(C)C)on1 | -8 | -13 | 3 | 49* | -1 | -2 | 51* | 1
COC(=O)C(=NNc1ccccc1Cl)Sc1nnc(C(O)c2ccccc2)n1-c1ccccc1 (stereo unspecified) | x | -6 | x | x | x | x | x | x
CCOc1cc(C(=S)N2CCCC2)ccc1OCc1ccccc1 | 16 | 6 | -4 | 27* | 2 | 3 | 7 | -5
CC(C)Cc1ccc(C(C)C(=O)Nc2ccc(O)cc2)cc1 (stereo unspecified) | -3 | 15 | 2 | 28* | 0 | 6 | 21 | 0
CCc1ccc(C=C(C#N)C#N)cc1 | x | 0 | x | x | x | x | x | x
CCn1nc(-c2cccs2)nc2c(=O)n(C)c(=O)nc1-2 | -9 | -10 | x | x | 0 | x | x | x
Cc1c(N/N=C(\C#N)C(=O)c2ccc(Cl)cc2)c(=O)n(-c2ccccc2)n1C | 22 | x | 13 | 34* | 99* | -7 | 26* | 25*
COc1cccc(-c2ccc3ncnc(NCc4cccc(C)c4)c3c2)c1 | -18 | 1 | x | 0 | 0 | x | x | x
CC(=O)Nc1ccc(-c2ccnc(-c3ccc(NC(C)=O)cc3)n2)cc1 | -17 | -4 | -1 | 58* | 0 | 0 | 56* | -5
CC(=O)N1CCCc2cc(S(=O)(=O)N3CCCC(C(=O)Nc4cccc(F)c4)C3)ccc21 (stereo unspecified) | -11 | 13 | 9 | 36* | 0 | 1 | 24* | 11*
COc1ccc(C(=O)NN=Cc2ccc(OC)c(CN3CCN(c4ccc(F)cc4)CC3)c2)cc1 | x | 7 | x | x | x | x | x | x
NS(=O)(=O)c1ccc(CCNC(=O)CSc2ccc3ccccc3c2)cc1 | -23 | 0 | -11 | 2 | 0 | 1 | x | x
CCOc1cc2[nH]c(=S)n(C(C)C)c(=O)c2cc1OCC | -24 | -7 | -4 | 33* | 1 | 0 | 36* | -1
CCN(CC)S(=O)(=O)c1ccc(N2CCOCC2)c(NS(=O)(=O)c2cc(C(C)(C)C)ccc2C)c1 | -21 | -3 | -31 | 25* | 0 | 6 | 10 | 0
COc1cnc(-c2ccccn2)nc1N(C)c1ccccc1 | -3 | 98* | -5 | 34* | 183* | 7 | 27* | 23*
Cn1c(=O)cc(OCCCC(=O)Nc2cc(Br)ccn2)c2ccccc21 | x | x | x | 31* | x | x | 47* | 15*
CN(C)c1ccnc(C(=O)O)c1 | -19 | -19 | 9 | -5 | 0 | x | x | x
O=C(NNc1ccccc1)C(=O)NNS(=O)(=O)c1ccc(CCCl)cc1 | -21 | -12 | 0 | 27* | -2 | -4 | 24 | -3
COc1ccc2nc(-c3ccc(F)c(NC(=O)c4cccc(Cl)c4)c3)cn2n1 | x | -4 | x | x | x | x | x | x
N#C/C(=C(/O)C(Cl)c1ccccc1)c1nc2ccccc2s1 (stereo unspecified) | -40 | -10 | -7 | 43* | 1 | 9 | 38* | -2
Cc1cc2cc(CNC(=S)NCc3ccccc3)ccc2n1C | -26 | 75* | -2 | 31* | 0 | -1 | 29* | -7
SMILES | PrP UTR inh | SSB-PriA inh | BJeLR lethal | PrPC TRFRET | PfHsp40 rescue | RecA splice inh | PrPC TRFRET cf | LD9 cytotox
Cc1nc(Nc2nc(CSc3nc4ccccc4[nH]3)cc(=O)[nH]2)nc2ccccc12 | 4 | 10 | -8 | 34* | 0 | -1 | 46* | 20*
O=S(=O)(CCCOc1ccc(F)cc1)NCc1ccccc1Cl | x | -6 | x | x | x | x | x | x
Cc1ccccc1Cn1nc(-c2ccccc2)c2sc(N3CCCC3)nc2c1=O | x | 2 | x | x | x | x | x | x
Nn1c(SCc2ccc(Br)cc2)nnc1-c1n[nH]c2c1CCC2 | x | x | x | 25* | x | x | 19 | 8
Cc1ccc(CNC(=O)COC(=O)c2ccc(Cl)c(N)c2)cc1 | -13 | -10 | 5 | -2 | 0 | 3 | x | x
Cc1ccc(C)c(Nc2ccc(C(=O)NCCc3ccccc3)cn2)c1 | 4 | 2 | 9 | 27* | 1 | 4 | 4 | -2
O=[N+]([O-])c1ccc(O)c2cccnc12 | -24 | 4 | -1 | -12 | -1 | x | x | x
Cc1ccccc1C(=O)NNc1ccc(-c2csnn2)cc1 | -28 | 12 | 2 | 25* | 0 | 1 | 14 | 7
CC(N)C(=O)Nc1nc(-c2ccccn2)cs1 (stereo unspecified) | x | 59 | x | x | x | x | x | x
Cc1nnc(NC(=O)CSc2nc(CC(=O)NCc3cccs3)cc(=O)[nH]2)s1 | x | -4 | x | x | x | x | x | x
CC(C)Nc1ncnc2ccc(Br)cc12 | -5 | -6 | -8 | 25* | 0 | 0 | 34* | 5
CSc1nc2c([nH]1)c(=S)n(C)c(=O)n2C | -7 | -17 | x | 34* | 2 | x | 0 | -1
CCOC(=O)c1ccc(NC(=O)CSc2nccn2-c2ccc(OC)cc2OC)cc1 | x | -29 | x | x | x | x | x | x
O=C(Nc1ccc2c(c1)OCO2)c1ccc2sc([C@@H]3O[C@H](CO)[C@@H](O)[C@H]3O)nc2c1 | x | x | x | 25* | x | x | 21 | 5
Cc1noc(C)c1S(=O)(=O)N1CCC(C(=O)N2CCN(c3ccccn3)CC2)CC1 | x | -11 | x | x | x | x | x | x
CCC(C)NC(=O)CCC(=O)OC1O[C@H]2OC3(C)CC[C@H]4[C@H](C)CCC(C1C)C24OO3 (stereo partly specified) | -21 | 1 | 7 | 28* | 101* | -1 | 31* | 21*
CCOC(=O)CNC(=O)CSc1nc2c(C)cccc2cc1CC | -21 | -1 | 5 | 71* | 0 | -1 | 107* | -2
CSc1ccccc1-c1n[nH]c(=S)o1 | -22 | -12 | 6 | 66* | x | -1 | 83* | -7
Cc1cc(C)c2c(n1)sc1c(=O)n(CC(=O)Nc3ccc(Cl)cc3C(F)(F)F)cnc12 | x | -12 | x | x | x | x | x | x
Cc1ccc(-c2csc3nnc(SCc4ccc5c(c4)OCO5)n23)cc1 | x | 7 | x | x | x | x | x | x
COC(=O)Cn1c(=NC(=O)c2ccccc2I)sc2cc([N+](=O)[O-])ccc21 | x | 1 | x | x | x | x | x | x
Cc1ccccc1C(=O)N1CCN(c2ccc(NC(=O)c3ccc([N+](=O)[O-])o3)cc2)CC1 | -14 | 7 | -1 | 4 | -1 | x | x | x
O=C(O)c1cncc2cccnc12 | x | -2 | x | x | x | x | x | x
Cc1ccc2nc(-c3ccc(NC(=O)c4ccc(N5CCOCC5)nn4)cc3)sc2c1 | x | -2 | x | x | x | x | x | x
C[C@@]12C(=O)N(c3cccc(F)c3)C(=O)N1[C@@H]1c3ccccc3OC[C@@H]1[C@H]2c1ccccc1 | -21 | -1 | x | 29* | -2 | x | 16 | -1
Cc1ccccc1NC(C)C(=O)N/N=C/c1ccccn1 (stereo unspecified) | x | i | x | x | x | x | x | x
